Data: PubChem BioAssay (Tox21)
Inconclusive results are not listed. Where a call stands in place of a potency, no number is given. Values without a mark were called inactive. The source made the active and inactive calls. The call rests on the fitted dose curve; in most records, active means well fitted cell-killing curve with a large enough effect in the repeat runs; inconclusive means weak or mixed curves, or effect the other way; inactive means flat fitted curve, though single readings scatter.

Assays:
[1] = cAMP Responsive Elements (CRE) small molecule antagonists, cell-based qHTS assay: qHTS cell viability counter screen (AID 2060913); further: nearly all actives have a fitted effect of over 40% in size; further: potency means the concentration at half of the fitted maximal effect
Summary of the method: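 Cytotoxicity read in the same wells as the CRE-bla HEK293T antagonist assay: after 3 h compound with 0.25 uM NKH477 final and 2 h beta-lactamase substrate, CellTiter-Glo luminescence measured.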

[2] = cAMP Responsive Elements (CRE) small molecule agonists, cell-based qHTS assay: qHTS cell viability counter screen (AID 2060914); further: nearly all actives have a fitted effect of over 50% in size
Summary of the method: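 In the same wells as the reporter read, viability of CRE-bla HEK 293T cells was quantified by CellTiter-Glo luminescence after a 3 h compound exposure.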

| SMILES | Potency [1] | Potency [2] | viability change, negative = cytotoxic [1] | activity change, negative = cytotoxicity [2] |
| --- | --- | --- | --- | --- |
| CC1OC(=O)C(C)OC1=O (configuration not stated) | inactive | inactive | – | – |
| C[C@@H](Oc1ccc(CNC(=O)c2cccnc2Oc2ccc3c(c2)OCO3)c(F)c1)C(=O)O | 13.7 µM (active) | inactive | – | – |
| ClC1=C(Cl)C(Cl)(Cl)C(Cl)=C1Cl | inactive | inactive | – | – |
| C[C@]12CCC(=O)C=C1CC[C@@H]1[C@@H]2[C@@H](O)C[C@@]2(C)[C@H]1CC[C@]2(O)C(=O)COC(=O)CCC(=O)O | inactive | inactive | – | – |
| OC[C@H]1O[C@@H](Oc2ccc(O)cc2)[C@H](O)[C@@H](O)[C@@H]1O | inactive | inactive | – | – |
| Cc1[nH]c(C)c(Cl)c(=O)c1Cl | – | – | 2.74% [at 18.9 µM] | 4.19% [at 18.9 µM] |
| CC1=CC(C)C(C=O)CC1 (configuration not stated) | inactive | inactive | – | – |
| CC[C@@H](CO)NCCN[C@@H](CC)CO | inactive | inactive | – | – |
| CCCCCCCCO[C@@H]1O[C@H](CO)[C@@H](O)[C@H](O)[C@H]1O | inactive | inactive | – | – |
| CCCCCCC | inactive | inactive | – | – |
| O=c1[nH]nnc2ccccc12 | inactive | inactive | – | – |
| CN(C)[C@@H]1C(=O)C(C(N)=O)=C(O)[C@@]2(O)C(=O)C3=C(O)c4c(O)cccc4C[C@H]3C[C@@H]12 | inactive | inactive | – | – |
| Cc1oc(-c2ccccc2)nc1CCOc1cccc2c1ccn2CCC(=O)O | inactive | inactive | – | – |
| CCCCN(CCC(=O)OCC)C(C)=O | inactive | inactive | – | – |
| CO[Si](CCCn1c(=O)n(CCC[Si](OC)(OC)OC)c(=O)n(CCC[Si](OC)(OC)OC)c1=O)(OC)OC | inactive | inactive | – | – |
| Cc1c(-c2cccnc2)c2ccccc2n1CCCCC(=O)O | inactive | inactive | – | – |
| CC(C)(C)NCC(O)COc1ccc(NC(=O)NC2CCCCC2)cc1 (configuration not stated) | inactive | inactive | – | – |
| O=C(O)c1cc(=O)c2ccccc2o1 | inactive | inactive | – | – |
| CC(C)(C)CC(C)(C)c1ccc(Nc2ccc(C(C)(C)CC(C)(C)C)cc2)cc1 | – | – | -5.06% [at 8.39 µM] | 6.62% [at 8.39 µM] |
| CC(C)c1ccc2cc(C(C)C)ccc2c1 | inactive | inactive | – | – |
| COc1cc(C(=S)N2CCOCC2)cc(OC)c1OC | inactive | inactive | – | – |
| NC(=O)NNC(N)=O | inactive | inactive | – | – |
| O=C(O)CN(CCCN(CC(=O)O)CC(=O)O)CC(=O)O | – | – | 0.188% [at 18.9 µM] | -8.11% [at 18.9 µM] |
| Nc1nc(Cl)nc2c1ncn2[C@@H]1O[C@H](CO)[C@@H](O)[C@@H]1F | inactive | inactive | – | – |
| CC(COCCO)OCCO (configuration not stated) | inactive | inactive | – | – |
| Cc1cc(O)cc(C)c1Cl | inactive | inactive | – | – |

| SMILES | Potency [1] | Potency [2] | viability change, negative = cytotoxic [1] | activity change, negative = cytotoxicity [2] |
| --- | --- | --- | --- | --- |
| O=C1NC(=O)C2CC=CCC12 (configuration not stated) | inactive | inactive | – | – |
| CC(C)OC(=O)COc1ccc(Cl)cc1Cl | inactive | inactive | – | – |
| CN(N=O)C(=O)N[C@@H]1[C@@H](O)[C@H](O)[C@@H](CO)O[C@@H]1O | inactive | inactive | – | – |
| CC(C)Cn1cnc2c1c(=O)n(C)c(=O)n2C | inactive | inactive | – | – |
| Cc1cc(O)c2c(O)c3c(O)cccc3cc2c1 | inactive | inactive | – | – |
| OC1CCCC1 | inactive | inactive | – | – |
| O=C1CN(/N=C/c2ccc([N+](=O)[O-])o2)C(=O)N1 | inactive | inactive | – | – |
| CCCCCCCC[Si](OCC)(OCC)OCC | inactive | inactive | – | – |
| CCCCC(CC)CN1CN(CC(CC)CCCC)CC(C)(N)C1 (configuration not stated) | inactive | inactive | – | – |
| O=C(CCC1CCN(Cc2ccccc2)CC1)c1ccc2c(c1)NCCCC2 | inactive | inactive | – | – |
| CNC(=O)C(c1ccccc1)c1ccccc1 | inactive | inactive | – | – |
| O=C1CCCCC1 | inactive | inactive | – | – |
| CCCCCCCCCCO[C@@H]1O[C@H](CO)[C@@H](O)[C@H](O)[C@H]1O | inactive | inactive | – | – |
| CC/C=C/CCO | inactive | inactive | – | – |
| CCCCCCOC(C)=O | inactive | inactive | – | – |
| Clc1cc(Cl)c(Cl)nc1Cl | inactive | inactive | – | – |
| CCCCCCCCOc1ccccc1C(=O)Nc1ccc(C(=O)OCC[N+](C)(CC)CC)cc1 | inactive | inactive | – | – |
| CC(=O)Oc1ccc(C(=C2CCCCC2)c2ccc(OC(C)=O)cc2)cc1 | inactive | inactive | – | – |
| CCN(CC)CCNC(=O)c1cc(Cl)c(N)cc1OC | inactive | inactive | – | – |
| CCCCCCCCS(=O)(=O)O | inactive | inactive | – | – |
| Clc1ccccc1C(c1ccccc1)(c1ccccc1)n1ccnc1 | inactive | inactive | – | – |
| CC(COC(C)(C)C)OCCCO (configuration not stated) | inactive | inactive | – | – |
| CC[C@H](C)[C@H](N)C(=O)O | inactive | inactive | – | – |
| CCCCC/C=C\C/C=C\CCCCCCCC(=O)O | inactive | inactive | – | – |
| CC(=O)C=O | inactive | inactive | – | – |
